# Assay outcomes from PubChem BioAssay.
# a7 integrin act: activates integrin-mediated alleviation for muscular dystrophy. alpha7betagal myoblasts, beta-gal FDG fluorescence, 48 h. 0.064% of 350,000 active. Potency, µM (top dose mostly 38.3 µM), for the others: at the top dose activation, actives largely listed as activators;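 further: potency means the concentration at half of the fitted maximal effect; 100% = response of the positive control SU9516; nearly all actives have a fitted effect of over 60% in size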
#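 Alpha7betagal+/- myoblasts (passage 13) were plated 16-24 hr, then exposed to compounds (1:260 dilution of DMSO stock) for 48 hours at 37C. After MPER lysis, β-galactosidase reporter activity was read as FDG fluorescence (ex 480/em 540) after 30 minutes.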
# Anesthetic bind: candidate novel general anesthetic via apoferritin binding; P02791; apoferritin/1-aminoanthracene competitive binding, fluorescence; Potency, µM (doses to about 77.5 µM), inactives show at the highest dose activity change, negative = displacement, hits mostly inhibitors; 0.074% of 350,000 active; further: potency means the concentration at half of the fitted maximal effect; on the % scale 0 is the no-effect control and ±100 the full control effect; nearly all actives have a fitted effect of over 20% in size
# Target sequence (P02791 2-175 limits assumed): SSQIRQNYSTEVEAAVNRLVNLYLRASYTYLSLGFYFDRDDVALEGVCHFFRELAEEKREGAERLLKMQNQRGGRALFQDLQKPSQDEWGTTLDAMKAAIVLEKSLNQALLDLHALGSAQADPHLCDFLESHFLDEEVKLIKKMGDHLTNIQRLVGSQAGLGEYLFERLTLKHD
#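 Steps: apoferritin (10 uM) was premixed with half-saturated 1-AMA in PBS, compounds were pin-transferred, plates stood 10 min at room temperature, fluorescence was read at 380/535 nm, and curves were fitted with a Hill equation.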
# PKM2 activator: PKM2 (human) enzyme activation; P14618; purified PKM2, Kinase-Glo ATP luminescence, activation; response scale: 0% is enzyme alone, no compound; Potency, µM (series often up to 57.5 µM), without a hit: at the highest dose activation, usual class: activators; 0.34% of 260,000 active; AID 1631; further: potency means the concentration at half of the fitted maximal effect; on the % scale 0 is the no-effect control and ±100 the full control effect; nearly all actives have a fitted effect of over 55% in size
# Target sequence (P14618 whole entry, looked up): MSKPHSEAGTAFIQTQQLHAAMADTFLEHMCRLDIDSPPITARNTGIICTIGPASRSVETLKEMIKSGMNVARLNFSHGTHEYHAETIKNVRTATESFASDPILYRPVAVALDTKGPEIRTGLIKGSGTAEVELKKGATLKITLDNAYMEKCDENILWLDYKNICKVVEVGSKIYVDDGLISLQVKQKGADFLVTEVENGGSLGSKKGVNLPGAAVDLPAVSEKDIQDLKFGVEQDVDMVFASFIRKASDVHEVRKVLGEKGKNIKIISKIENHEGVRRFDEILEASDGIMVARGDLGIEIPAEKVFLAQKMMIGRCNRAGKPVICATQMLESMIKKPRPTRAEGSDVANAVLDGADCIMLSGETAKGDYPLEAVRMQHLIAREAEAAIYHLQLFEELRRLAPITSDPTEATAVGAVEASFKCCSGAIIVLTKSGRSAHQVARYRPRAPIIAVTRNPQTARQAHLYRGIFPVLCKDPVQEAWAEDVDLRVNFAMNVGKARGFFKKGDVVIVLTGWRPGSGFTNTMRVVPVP
#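 hPK-M2, >95% pure; 0.1 mM ADP / 0.5 mM PEP final; imidazole pH7.2 buffer w/ 7 mM MgCl2, 50 mM KCl; 1 h RT; Kinase-Glo lum. Intermediate enzyme activity for dual inhibitor/activator qHTS.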
# BRCA1 expr act: BRCA1 expression activation; MCF7-BRCA1-FFLuc reporter, luminescence, 48 h; response scale: scaled: vehicle 0%, 10 µM genistein 100%; Potency, µM (series often up to 46.1 µM), for the others: at the top dose activation, actives largely listed as activators; 1.1% of 380,000 active; AID 624202; further: potency means the concentration at half of the fitted maximal effect; nearly all actives have a fitted effect of over 80% in size
#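 Reporter cells (MCF7, BRCA1 promoter-firefly luciferase) received library compounds across a concentration series for 48 h. End-point luminescence was measured and concentration-effect curves derived after normalization.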
# IL-2 act: activates IL-2 in a cell-based reporter assay; 0.065% of 360,000 active; IL-2 activation reporter assay, cell-based qHTS; stimulated with anti-CD3/CD4/CD28 beads; in transgenic mouse T cells; activation, % (series mostly up to about 46 µM); in the data active means activation above about 50%; inconclusive means mostly about 30% to 49%; further: 0% is about no effect
#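 Readout is EGFP and DsRed signal by fluorescent plate cytometry after 18 h at 37 degrees C. Transgenic mouse T cells (750/well) received compound for 60 min before bead stimulation (anti-CD3, anti-CD4, anti-CD28); memory T cells served as non-tolerant control.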
# An asterisk follows results filed as active; ? = inconclusive; / = not tested or not shown; [ ] = another dose, or the depositor's remark. An excerpt weighted towards active compounds, which were near 1.3% of everything screened. Unless noted, the call rests on the fitted dose curve; in most records, active means well fitted curve in the direction sought with a large enough effect; inconclusive means small, poorly fitted or top-dose-only effect, or another doubt; inactive means no such curve, though single readings can be large; an effect the other way counts as inactive or inconclusive.
SMILES,a7 integrin act,Anesthetic bind,PKM2 activator,BRCA1 expr act,IL-2 act
CC(=O)Nc1ccc(S(=O)(=O)N2CCN=C2SCc2ccc(C)cc2)cc1,-20%,?,-2%,0%,0
Cn1ncc(N=Cc2c(O)ccc3ccccc23)c1C(=O)Nc1cccc(Cl)c1,-44%,-1%,-7%,-13%,247*
S=C(NCc1ccco1)Nc1ccc(Br)cc1Cl,-21%,-13%,-1%,10µM*,1
O=C1c2ccccc2C(=O)N1c1ccc(O)cc1,/,/,/,8%,/
C#CCN1C(=O)S/C(=C\c2ccc(N3CCOCC3)cc2C)C1=O,-7%,-16%,1%,74%,203*
O=C(CSc1ccc(Cl)cc1)N1CCOCC1,3%,-7%,-1%,92%,2
COc1ccc(S(=O)(=O)NCc2c(-c3ccccc3)noc2C)c(OC)c1,13%,-5%,28µM*,-13%,0
O=c1c2c3c(sc2ncn1/N=C/c1ccccc1)CCCC3,-4%,?,3%,20µM*,1
O=C1C(=O)C(c2cc(O)c(O)c(O)c2)Oc2cc(O)cc(O)c21 (stereo not given),/,/,/,0%,/
Cc1cc(N2CCCCC2)nc(SCC(=O)c2ccccc2)n1,6%,?,-1%,10µM*,-2
O=c1c(-c2ccc(O)cc2)coc2cc(O[C@@H]3O[C@H](CO)[C@H](O)[C@H](O)[C@H]3O)ccc12,/,-11%,/,/,/
CCOc1cc(CNC(=O)c2ccccc2NC(=O)c2nsc3ccccc23)ccc1OC,/,13%,/,/,/
Cc1cccc(OCC(=O)Nc2sc3c(c2C#N)CCC3)c1,9%,-10%,0%,10µM*,-1
COc1ccc(C2c3cc(OC)c(OC)cc3CC(=O)N2c2ccc(C)c(F)c2)cc1 (stereo not given),/,-1%,/,/,/
CCOCC(=O)Nc1nc2ccccc2s1,-26%,-15%,-3%,7.9µM*,4
COc1c2ccoc2nc2c(OC)cccc12,5%,-10%,6%,25µM*,-1
CC(=O)Nc1ccc(C(=O)OCCCOC(=O)c2ccc(NC(C)=O)cc2)cc1,23%,-2%,1%,23%,-2
Clc1ccc(-c2csc3ncnc(Sc4nnnn4C4CC4)c23)cc1,/,/,/,-78%,/
O=C(Nc1ccccc1)Nc1ccc(-n2ccc(C(F)(F)F)n2)cc1,-58%,-2%,-2%,3.5µM*,-1
COc1ccc(S(=O)(=O)N(C)c2ccc(C(=O)NCc3ccco3)cc2)cc1,-19%,-15%,13µM*,-9%,0
CCCC(=O)Nc1nc2ccc(OCC)cc2s1,11%,-10%,4%,6.3µM*,-3
COc1ccc(C(=O)O/N=C(\N)c2ccccc2)cc1OC,?,-3%,/,81%,0
CCC(=O)N(Cc1ccco1)c1nc(-c2ccc(OC)cc2)cs1,-21%,-2%,13%,42%,0
CC(=O)Nc1ccc(NC(=O)C2Cc3ccccc3N2C(=O)c2ccccc2)cc1 (stereo not given),/,-14%,/,/,/
O=C(C[n+]1cccc(Br)c1)c1ccc2c(c1)CCCC2,/,/,/,86%,/
SMILES,a7 integrin act,Anesthetic bind,PKM2 activator,BRCA1 expr act,IL-2 act
CCOCCCNc1ccc(-c2ccccc2)nn1,0%[7.66 µM],-4%,-9%,2.8µM*,4
Cc1ccc(C(=O)Nc2nc(-c3ccc4c(c3)OCCO4)cs2)o1,11%,/,/,8.9µM*,0
O=C(Cc1ccccc1)Nc1cccc(N2C(=O)C=CC2=O)c1,-50%,-11%,2.8µM*,?,-1
O=C(Nc1ccc2c(c1)CCC2)c1ccccc1Br,?,-16%,-3%,?,1
CN(C)c1ccc(CNC(=O)CCCN2C(=O)c3cccnc3Oc3ccc(Cl)cc32)cc1,/,-12%,/,/,/
C/C(=C\c1ccc(N)cc1)c1nc2ccccc2[nH]1,23%,-1%,/,7.9µM*,0
COc1ccc(N(Cc2cccs2)C(=O)c2ccccc2C)cc1,/,-13%,/,/,/
N#Cc1cc2ccccc2nc1N,6%,13%,-6%,14%,-3
Cc1ccc(-c2ccc(=O)n(CC(=O)NCc3ccc(F)cc3)n2)cc1,11%,8.9µM*,1%,32%,-1
CC[C@H](C)[C@H](NC(=O)[C@H](Cc1ccccc1)NC(=O)[C@H](C)NC(=O)[C@H](CC(=O)O)NC(=O)[C@H](CCCCN)NC(=O)[C@H](CO)NC(=O)[C@@H]1CCCN1C(=O)[C@@H]1CCC(=O)N1)C(=O)NCC(=O)N[C@@H](CC(C)C)C(=O)N[C@@H](CCSC)C(N)=O,/,11%,/,/,/
CCOc1cccc(-c2cnc3cccnn23)c1,/,/,/,8.9µM*,-1
Cc1ccc(C2CCN(C(=O)Nc3ccccc3)C2)cc1 (stereo not given),1%,-22%,-2%,5µM*,0
CCCCn1c(=O)[nH]c(=O)c2c1nc(-c1ccc3ccccc3c1)n2CC,4%,-5%,0%,-11%,-1
COc1ccc(-c2nc3c(=O)n(C)c(=O)nc-3n(C)n2)cc1,/,/,/,-78%,/
CCCC(=O)Nc1ccc(C(=O)NN=C(C2CC2)C2CC2)cc1,4%,-6%,-1%,-17%,0
O=C(Nc1nccs1)c1ccc2c(c1)OCO2,15%,0%,-17%,8.9µM*,6
O=C(COc1ccccc1F)NNC(=O)c1cccc(-n2cccc2)c1,-18%,-4%,2%,2%,-3
Cc1cc(=O)[nH]c2nnc(-c3ccc(Br)cc3)n12,10%,2%,/,4µM*,8
CCC(C(=O)Nc1cc(-c2cn3cccnc3n2)ccc1C)c1ccccc1 (stereo not given),/,-18%,/,/,/
CCCc1nc(-c2ccc(-c3ccc(F)cc3)cc2)no1,5%,-12%,1%,4µM*,-2
Cc1cc2c(cc1S(=O)(=O)N(C)Cc1ccccc1)n(C)c(=O)c(=O)n2C,0%,?,10%,-7%,-1
Cn1cccc1C(=O)NCCc1ccc(Cl)cc1,3%,?,-15%,7.1µM*,2
O=C1C=CC(=O)c2c(O)c(Cl)c(Cl)c(O)c21,/,-1%,/,/,/
O=C1c2ccccc2-c2c1cccc2C(=O)N1CCN(C(=O)c2ccco2)CC1,-33%,-17%,16µM*,2%,-1
O=C(Cc1cccc(F)c1)NO,/,/,/,-14%,/
SMILES,a7 integrin act,Anesthetic bind,PKM2 activator,BRCA1 expr act,IL-2 act
C/C(=N\NC(=O)c1cccc(O)c1)c1cccc(NC(=O)c2ccc(F)cc2)c1,-26%,-16%,-5%,4µM*,1
O=C(Nc1ccc2c(c1)CCC2)c1cc(F)cc(F)c1,1%,/,/,3.2µM*,-3
O=c1c(-c2ccc(Cl)cc2)c(C(F)(F)F)oc2c(CN3CCCCC3)c(O)ccc12,/,12%,/,/,/
COc1ccc(CCNC(=O)c2nn(C)c3c2CS(=O)(=O)c2ccccc2-3)cc1OC,4.5µM*,3%,/,-11%,1
Cc1ccccc1C1=NC(c2ccc(F)cc2F)ON1 (stereo not given),-6%,-4%,2%,22%,0
CCN1C(=O)N/C(=C/c2ccc(C)o2)C1=O,17%,-14%,?,1%,-1
O=C(CSc1nc2ncccc2o1)Nc1cccc(C(F)(F)F)c1,/,-9%,/,/,/
